Screening results deposited in PubChem by National Center for Advancing Translational Sciences (NCATS).
Compounds with a hit are over-represented: about 1.1% of the library has one in this group of screens.
RXFP1 antag – antagonists of human relaxin receptor RXFP1; activity change, negative = inhibition, % at 57.5 µM; Q9HBX9; HEK293-RXFP1, relaxin-stimulated cAMP HTRF, 30 min; hits give low values; 350,000 tested, 0.59% active;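 active = activity change of -60% or lower, but not beyond a set lower limit; inconclusive = change between -60% and -40%, or beyond the set limit; inactive = change above -40%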; also: % is scaled to controls: 0 for no effect and ±100 for the full control effect
Target sequence (Q9HBX9 whole entry, looked up): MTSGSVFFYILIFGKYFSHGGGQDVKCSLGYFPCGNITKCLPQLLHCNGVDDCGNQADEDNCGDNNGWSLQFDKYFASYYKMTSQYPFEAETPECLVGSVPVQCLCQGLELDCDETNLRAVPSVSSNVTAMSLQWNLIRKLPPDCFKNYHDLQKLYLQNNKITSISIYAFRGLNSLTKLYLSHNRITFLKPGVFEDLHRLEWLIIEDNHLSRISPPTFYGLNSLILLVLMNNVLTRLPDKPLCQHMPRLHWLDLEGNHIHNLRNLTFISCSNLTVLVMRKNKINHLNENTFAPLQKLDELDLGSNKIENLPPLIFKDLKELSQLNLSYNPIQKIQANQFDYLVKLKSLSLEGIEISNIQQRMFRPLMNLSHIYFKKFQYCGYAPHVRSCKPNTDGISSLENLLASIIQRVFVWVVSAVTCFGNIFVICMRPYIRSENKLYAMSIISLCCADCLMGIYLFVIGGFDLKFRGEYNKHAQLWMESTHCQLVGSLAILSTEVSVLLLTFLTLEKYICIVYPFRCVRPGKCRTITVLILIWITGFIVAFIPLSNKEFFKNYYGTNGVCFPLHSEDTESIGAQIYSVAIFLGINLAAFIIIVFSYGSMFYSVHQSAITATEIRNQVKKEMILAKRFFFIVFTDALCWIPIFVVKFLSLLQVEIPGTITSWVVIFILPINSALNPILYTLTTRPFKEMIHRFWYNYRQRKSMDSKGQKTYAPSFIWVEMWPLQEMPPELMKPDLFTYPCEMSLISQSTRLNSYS
RXFP1 agonist – activates the human relaxin receptor RXFP1 | Q9HBX9 | HEK293T-RXFP1 cAMP TR-FRET, 30 min; response scale: percent of porcine relaxin response, buffer zero | Potency, µM (titrated, usually from 57.5 µM), for inactives: at the highest dose activation, hits mostly activators | 370,000 tested, 0.3% active | AID 2676; active = well fitted activation curve with a large enough effect; inconclusive = small, poorly fitted or top-dose-only effect; also: potency is read from the fitted curve at half-maximal effect; % is scaled to controls: 0 for no effect and ±100 for the full control effect; nearly all actives have a fitted effect of over 60% in size
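Agonist response is measured as cAMP accumulation in an RXFP1-transfected HEK293T line under PDE4 inhibition. Values are scaled between buffer-only and 29 nM porcine relaxin, and EC50s come from standard Hill equation fits.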
gsp ag – agonists of gsp mutant (McCune-Albright syndrome); gsp mutant cells, cAMP HTRF, 30 min; Potency, µM (doses to about 76.9 µM), for inactives: at the highest dose activation (cAMP increase), hits mostly activators; 340,000 tested, 0.13% active; active = well fitted activation curve with a large enough effect; inconclusive = small, poorly fitted or top-dose-only effect, or another doubt; inactive = no such curve, though single readings can be large or run the other way; cell line not stated here;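 also: phosphodiesterase inhibitor Ro 20-1724 added with compounds to block cAMP breakdown; potency is read from the fitted curve at half-maximal effect; nearly all actives have a fitted effect of over 60% in size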
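Cells stably selected in G418 were plated at 2000/well, grown 16-24 hr, then given compounds in DMSO with the PDE inhibitor […] (300 uM solution added) for 30 min at 37C; cAMP was read by HTRF.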
gsp antag – antagonizes gsp, the McCune-Albright syndrome mutation; gsp-mutant cells, cAMP HTRF, 30 min; Potency, µM (series often up to 76.9 µM), for inactives: top-dose activity change, negative = inhibition, usual class: inhibitors; 340,000 tested, 0.4% active; AID 624288; calls by dose curve; cell line not stated here;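 also: intracellular cAMP measured with PDE inhibitor Ro 20-1724 present during compound exposure; potency is read from the fitted curve at half-maximal effect; % is scaled to controls: 0 for no effect and ±100 for the full control effect; nearly all actives have a fitted effect of over 65% in size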
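Cells, 2000/well, grown 16–24 h in DMEM 10% FBS with 0.5 mg/ml G418, then compounds plus […] (300 uM addition stock), 30 min at 37C. cAMP read by HTRF (cAMP-d2 and anti-cAMP antibody-K in lysis buffer) after 30 min RT.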
TRPV1 agonist – activates the human vanilloid receptor TRPV1. TRPV1-expressing cells, Fluo-8 calcium influx, agonist mode. AID 540275. 320,000 tested, 0.19% active. Q8NER1. activation, % at 8.33 µM; in the data active = activation above about 80%; inconclusive = between about 30% and that limit; also: 0% is about no effect
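Fluo-8 calcium influx in TRPV1-expressing cells, kinetic read (ex 480/em 520 nm). Compound added and read 3 min for agonist activity, followed by capsaicin at EC20 final and 2 min further read for enhancement.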
TRPV1 potentiator – enhances activation of the human vanilloid receptor TRPV1 | Q8NER1 | 320,000 tested, 0.02% active | AID 540277 | TRPV1-expressing cells, Fluo-8 calcium influx, capsaicin EC20 potentiation | potentiation, % at 8.33 µM; in the data active = potentiation above about 80%; inconclusive = between about 30% and that limit; also: 0% is about no effect
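TRPV1-expressing cells were cultured overnight at 35.5C and loaded with Fluo-8 calcium dye for 40 to 90 min at room temperature. After a 10 s baseline, compound was added and calcium influx was read kinetically for 3 min (ex 480/em 520 nm).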
* hit, by the source's call; [ ] = remark or other dose.

For CCCCc1ccc(NC(=S)N2CCN(c3ccccn3)CC2)cc1 the results were RXFP1 antag -68.7*, RXFP1 agonist 0.1%, gsp ag -20.2%, gsp antag -10.9%, TRPV1 agonist -4.3 and TRPV1 potentiator -12.4.
COc1ccc(CCN(C)C2CCCN(S(=O)(=O)c3ccccc3F)C2)cc1OC (stereo not given) was read as RXFP1 antag -4.1, RXFP1 agonist -0.2%, gsp ag -19.3%, gsp antag 6.4%, TRPV1 agonist 0.4 and TRPV1 potentiator 3.2.
Screening CC(=O)CSc1nc(-c2cccs2)c(C#N)c(=O)[nH]1 returned RXFP1 antag 22.4, RXFP1 agonist 14.1µM*, gsp ag inconclusive, gsp antag -2.2%, TRPV1 agonist -1.9 and TRPV1 potentiator 20.8.
`COc1ccc(C(=O)C2CCCN(C3Cc4ccccc4C3)C2)c(OC)c1` (stereo not given) gave RXFP1 antag -64.7*, RXFP1 agonist 0.9%, gsp ag -9.6%[15.4 µM], gsp antag -4.7%, TRPV1 agonist inconclusive and TRPV1 potentiator -13.3.
Screening CCCCC[C@H]1CN(Cc2ccccc2)C(=O)[C@@H]1CC(=O)NCc1ccc(OC)cc1 returned RXFP1 agonist -0.8%, gsp antag -13.8%, TRPV1 agonist inconclusive and TRPV1 potentiator -3.7.
Screening Cc1oc(-c2ccccc2F)nc1CS(=O)CC(=O)NC(C)C (stereo not given) returned RXFP1 antag -0.6 and RXFP1 agonist 0.9%.
Screening CCOC(=O)c1c(NC(NC(C)=O)C(Cl)(Cl)Cl)sc2c1CCCC2 (stereo not given) returned RXFP1 antag -67.9*, RXFP1 agonist -0.8%, gsp ag -19.8%, gsp antag 0.1%, TRPV1 agonist inconclusive and TRPV1 potentiator -3.9.
For Cc1cn([C@@H](CCCCNC(=O)OC(C)(C)C)C(=O)NCCCCCCCCCCC(=O)N2CCN(C(=O)OC(C)(C)C)CC2)nn1 the results were RXFP1 agonist 0.0%, gsp antag 28.2µM*, TRPV1 agonist inconclusive and TRPV1 potentiator -0.4.
Cc1ccc2c(c1)c1c(n2CC(O)Cn2ccnc2C)C(=O)CCC1 (stereo not given) was read as RXFP1 antag 4.2, RXFP1 agonist -3.1%, gsp ag -3.3%, gsp antag 6.8%, TRPV1 agonist 3.7 and TRPV1 potentiator 0.1.
`CCOC(=O)c1ccc(Oc2nc(N(C)C)nc(N3CCOCC3)n2)cc1` gave RXFP1 antag -0.4, RXFP1 agonist -0.3%, gsp ag 26.7%, gsp antag 50.1µM*, TRPV1 agonist 11.6 and TRPV1 potentiator -1.8.
For c1ccc(SSc2ccccn2)nc1 the results were RXFP1 antag -66.5*, gsp ag -4.4%[15.4 µM] and gsp antag 0.5%.
Cc1ncc(C)c2c([N+](=O)[O-])cccc12 was read as RXFP1 antag 7.7 and gsp ag -25.8%.
For COc1ccc(NC(=O)CN2CCCC2c2cccs2)cc1S(=O)(=O)N1CCCCC1 (stereo not given) the results were RXFP1 antag -38.3, RXFP1 agonist 1.9%, gsp ag 16.8%, gsp antag 35.5µM*, TRPV1 agonist 9.2 and TRPV1 potentiator -1.2.
For CCOC(=O)c1csc(NC(=O)CN2CCCCC2)n1 the results were RXFP1 antag -1.0, RXFP1 agonist 1.4%, gsp ag 0.7%, gsp antag 13.5%, TRPV1 agonist -3.0 and TRPV1 potentiator 6.4.
N#CC1C(=O)c2ccccc2C1c1ccccc1 (stereo not given) was read as RXFP1 antag -92.0*, gsp ag 17.1% and gsp antag 14.8%.
For CC(C)C(=O)N(c1cc2sc(=O)oc2c2ccccc12)S(=O)(=O)c1cccs1 the results were RXFP1 antag -67.6*, RXFP1 agonist -2.4%, gsp ag -36.1%, gsp antag -18.1%, TRPV1 agonist 6.0 and TRPV1 potentiator 7.3.
Screening OCCN1CCN(C2Cc3cc(Cl)ccc3Sc3ccc(Cl)cc32)CC1 (stereo not given) (tested in a mixture with another compound) returned RXFP1 antag inconclusive, RXFP1 agonist 0.9%, gsp ag 4.2%, gsp antag 27.9%, TRPV1 agonist -1.1 and TRPV1 potentiator -7.7.
Screening O=C(c1cccc(NS(=O)(=O)c2ccccc2)c1)N1CCCC1 returned RXFP1 antag 0.0, RXFP1 agonist 1.5%, gsp ag -32.3%, gsp antag 0.9%, TRPV1 agonist -5.5 and TRPV1 potentiator 14.9.
For Cc1ccc(/C=C/c2onc(C)c2S(=O)(=O)N2CCC(C(=O)N(CCC(C)C)Cc3ccco3)CC2)cc1 the results were RXFP1 antag -6.9 and RXFP1 agonist -2.3%.
O=C(c1ccc(CSc2nc3ccncc3[nH]2)cc1)N1CCCCCC1 was read as RXFP1 antag 19.6, RXFP1 agonist 25.0%, gsp ag inconclusive, gsp antag 7.5%, TRPV1 agonist 1.3 and TRPV1 potentiator 10.2.
Screening COc1ccc(NC(=O)C(NS(=O)(=O)c2ccc3c(c2)CCCC(=O)N3)C(C)C)c(OC)c1 (stereo not given) returned RXFP1 agonist -0.8%.
COc1ccc(C(=O)/C=C2/Sc3cc4c(cc3N2C)OCO4)cc1 was read as RXFP1 antag 4.3, RXFP1 agonist inconclusive, gsp ag inconclusive, gsp antag 2.0%, TRPV1 agonist 2.7 and TRPV1 potentiator -2.5.
`O=C(Nc1cccc(/C=C/c2ccccn2)c1)c1ccc(-n2cncn2)c([N+](=O)[O-])c1` gave RXFP1 antag -24.9, RXFP1 agonist 2.0%, gsp ag -2.0%[15.4 µM], gsp antag 39.8µM*, TRPV1 agonist 10.0 and TRPV1 potentiator 5.2.
For Fc1ccc(CNC(=S)NCc2ccccc2)cc1 the results were RXFP1 antag 0.5, RXFP1 agonist -0.3%, gsp ag 0.9%[15.4 µM], gsp antag 5.7%, TRPV1 agonist 84.2* and TRPV1 potentiator -4.2.
For NC(=O)CSc1nc2c(c(=O)n1-c1ccccc1)C1(CCCCC1)Cc1ccccc1-2 the results were RXFP1 antag 9.2, RXFP1 agonist 7.4%, gsp ag 15.1%[15.4 µM], gsp antag -14.2%, TRPV1 agonist 5.3 and TRPV1 potentiator -5.2.
C=CCNCCOCCOc1ccc(C)cc1[N+](=O)[O-] was read as RXFP1 antag 7.4, RXFP1 agonist -0.3%, gsp ag -5.5%, gsp antag 7.2%, TRPV1 agonist -1.1 and TRPV1 potentiator 6.0.
Cc1ccc(C(C)C)c(OCC(=O)Nc2ccc3c(c2)nc(CCN2CCCCC2)n3C)c1 was read as RXFP1 antag -60.6*, RXFP1 agonist 4.8%, gsp ag inconclusive, gsp antag 4.5%, TRPV1 agonist -3.2 and TRPV1 potentiator 14.3.
